The whole screen tested about 300,000 compounds, of which about 2,300 (0.77%) were called active.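 Rule for the calls: active = more than half of replicate wells show activity change below -50%, luminescence cut by over half; inconclusive = some wells, but at most half, below -50%; inactive = no replicate well below -50%.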 This excerpt belongs to a sample that is enriched for actives.
Assay: HSF1 inhibitors in luciferase reporter cells, primary screen, cell-based, NIH3T3, luminescence (AID 2098);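 note: luciferase reports HSF-1 transcriptional activity via heat shock element; 0% = median of DMSO wells and -100% = zero luminescence signal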
Conditions: NIH3T3-HGL HSE-luciferase, MG132-induced, luminescence 8 h; hits give low values; screened at 7.5 µM (by protocol)

Activity change, negative = inhibition, inactive:
O=C1[C@H]2[C@@H](c3ccc(Cl)cc3)N3C(=O)N(c4cccc(F)c4)C(=O)[C@@]3(Cc3ccccc3)[C@H]2C(=O)N1C1CCCCC1 8.08%
O=C(NC1CCCCC1)c1ccc(-c2ccc(Cl)cc2)o1 43.4%
CCOc1ccc(C(=O)Nc2ccncc2)cc1 4.46%
CSc1nsc(NC(=O)Nc2ccccc2)n1 4.05%
O=C(Nc1ccccc1Cl)Nn1cnnc1 -3.45%
CCOc1ccc(NS(=O)(=O)c2ccc(C(=O)NC3CCN(Cc4ccccc4)CC3)cc2)cc1 -0.719%
Clc1ccc(Nc2ccc3ccccc3n2)cc1 6.43%
Cc1cccc(N=C2NN=C(c3c[nH]c4ccccc34)CS2)c1 14.3%
CN1CCN(C2Cc3ccc(Cl)cc3Sc3ccc(F)cc32)CC1 (configuration not stated) -0.795%
CC(=NCc1ccco1)c1c(C(F)(F)F)[nH]n(-c2nc3ccccc3s2)c1=O -32.4%
Cc1ccc(S(=O)(=O)NCCC(=O)OCC(=O)N(C)c2ccccc2)cc1 7.6%
CCOC(=O)CSc1nnc(-c2ccncc2)o1 -9.32%
COC(=O)c1ccc(COC(=O)C2CCN(S(=O)(=O)c3c(Cl)cccc3Cl)CC2)o1 5.96%
COc1ccc(CCNC(=O)Cc2ccc(C)cc2)cc1OC -5.1%
O=C(CCCN=C1NS(=O)(=O)c2ccccc21)OCC(=O)c1ccc(F)c(F)c1 -2.57%
COc1ccc(Cn2c(=O)sc3ccccc32)cc1OC -4.6%
COc1cc(OC)cc(-c2nnc(SCC(=O)Nc3ccc(C(=O)O)cc3)s2)c1 -5.1%
CCN1C(=O)[C@H]2[C@@H](c3ccc(SC4CCCCC4)c(OC)c3)N[C@@](Cc3ccccc3)(C(=O)OC)[C@H]2C1=O 6.65%
CC1CCN(CC(O)COc2ccc(C(=O)c3ccccc3)cc2)CC1 (configuration not stated) -15%
O=C(O)c1ccc2c(c1)C(=O)N(NC(=O)c1ccc(O)cc1)C2=O 0.898%
C=CCOc1ccc(/C=C/C(=O)OC(C)C(=O)Nc2ccc(NC(C)=O)cc2)cc1 (configuration not stated) 12.2%
COc1cccc(CNC(=O)CCCC(=O)Nc2cccc([N+](=O)[O-])c2)c1 -0.854%
O=C(CCCCCn1c(=S)[nH]c2cc3c(cc2c1=O)OCO3)N1CCN(c2ccc(F)cc2)CC1 0.967%
COc1ccc(Sc2nc(-c3ccccc3)ncc2OC)cc1 -4.54%
Cc1cccc(-n2ncc(C#N)c2-n2cccc2)c1 2.7%
Cc1ccc(/C=C2\SC(=S)N(CCC(=O)Nc3ccc(O)cc3)C2=O)cc1 2.79%
COc1ccc(C2/C=C\CN(S(=O)(=O)c3cccs3)CC(=O)N2Cc2ccc(F)cc2)cc1 (configuration not stated) 3.97%
C=CCSc1nnc2c(n1)-c1cccc3cccc-2c13 3.46%
CSc1ncccc1C(=O)NC1CCCCCC1 -4.75%
Cc1ccc(C(CNC(=O)Nc2ccccc2)N2CCN(C)CC2)cc1 (configuration not stated) -9.11%
COc1cc(C2C(C(=O)c3cccs3)=C(O)C(=O)N2CCN2CCOCC2)ccc1OCCC(C)C (configuration not stated) -1.71%
O=C(NCCCN1CCCC1=O)c1ccc(S(=O)(=O)Nc2ccccc2)cc1 4.74%
CCCCn1c(N)c(N(CC(C)C)C(=O)c2ccc(Br)o2)c(=O)[nH]c1=O 4.02%
CCN(C(=O)CSc1nnc(-c2ccncc2)o1)c1ccccc1 -5.45%
CCOc1ccc(C(=O)Nc2cc(Cl)ccc2-n2cncn2)cc1OC -3.95%
O=C(Nc1c(Br)cc2c(c1Br)Cc1ccccc1-2)C(F)(F)F -5.38%
Cc1nn(-c2ccccc2)c(-n2cccc2)c1C(=O)O -12.1%
O=C(CSc1ncccn1)NC(=O)NCc1ccccc1 2.98%
Nc1ccc(C(=O)N2CCN(S(=O)(=O)c3ccc(Cl)cc3)CC2)cc1[N+](=O)[O-] 3.46%
COc1ccccc1Cc1nc(-c2ccc(C)cc2)no1 12%
Cc1ccc(NC(=O)CSc2nc(=O)n(CCN(C)C)c3c2CCCC3)c(C)c1 -5.63%
OCCCNc1nc(-c2ccccc2)c2cc(Cl)ccc2n1 -1.41%
COc1ccc(Nc2cc(Cl)ccc2C(=O)O)cn1 0.861%
O=C(c1ccc(Cl)cc1)c1ccc(OCC(O)CN2CCCCC2)cc1 (configuration not stated) -7.88%
CCN(CC)CCNC(=O)CCCCCn1c(=O)[nH]c2cc(C(=O)OC)ccc2c1=O -8.49%
CCCCn1c(N)c(N(CC)C(=O)c2ccc(N(C)S(=O)(=O)c3ccc(C)cc3)cc2)c(=O)[nH]c1=O -4.56%

Activity change, negative = inhibition, active:
Cc1cc(C(=O)COC(=O)CNC(=O)c2ccc(F)cc2)c(C)n1Cc1ccco1 -53.9%
CC(C)Cn1c(N2CCN(C(=O)/C=C/c3ccccc3)CC2)nc2ccccc21 -65.4%
COc1ccc(C(=O)Nc2ccccc2C(=O)N/N=C/c2ccc(O)c(OC)c2)cc1 -88.5%
C/C(=N\Nc1nncc2ccccc12)c1ccc(Cl)c([N+](=O)[O-])c1 -54.9%
COc1ccc(NC(=O)Cn2c(=O)n(Cc3ccco3)c(=O)c3ccccc32)cc1 -89%
COc1ccc(-n2nnnc2-c2nc3ccccc3s2)cc1 -65.3%
COc1ccc(NC(=O)CSc2nc(C)cs2)cc1 -86.2%
Cc1ccc(-n2c(=O)cc(N3CCN(Cc4ccccc4)CC3)[nH]c2=O)cc1 -57.4%
CCN(CCCNC(=O)CCn1c(=O)[nH]c2ccsc2c1=O)c1ccccc1 -61.9%
Cc1nc(C)c(-c2nnc(-c3cccc(S(=O)(=O)N(C)C)c3)o2)cc1C(=O)NN -63.1%
COc1ccc(C(=O)NNC(=O)c2cnccn2)cc1[N+](=O)[O-] -85.3%

From PubChem BioAssay AID2098 (Broad Institute, 2009)
